Inconclusive results are not listed. Entries that show only a call come without a potency. Calls of active or inactive are those of the source. Calls come from the whole dose curve; as a rule, active = well fitted curve in the direction sought with a large enough effect; inconclusive = small, poorly fitted or top-dose-only effect, or another doubt; inactive = no such curve, though single readings can be large; an effect the other way counts as inactive or inconclusive.
Columns and labels:
[1] = qHTS of Trypanosoma Brucei Inhibitors: LOPAC Validation (AID 624147)
Summary of the method: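 ADP (130 uM final) triggers the TbPYK reaction after compound addition; incubation is 45 min at room temperature. Kinase-Glo Plus is then added and luminescence imaged. Normalized data are fitted to concentration-effect curves.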

[2] = biological target: Glucagon-like peptide 1 receptor (Homo sapiens) (UniProt P43220); test: qHTS of GLP-1 Receptor Agonists: LOPAC Validation (AID 624148);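 note: higher luminescence signal means agonism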
Sequence of Glucagon-like peptide 1 receptor (Homo sapiens) (P43220 whole entry, looked up): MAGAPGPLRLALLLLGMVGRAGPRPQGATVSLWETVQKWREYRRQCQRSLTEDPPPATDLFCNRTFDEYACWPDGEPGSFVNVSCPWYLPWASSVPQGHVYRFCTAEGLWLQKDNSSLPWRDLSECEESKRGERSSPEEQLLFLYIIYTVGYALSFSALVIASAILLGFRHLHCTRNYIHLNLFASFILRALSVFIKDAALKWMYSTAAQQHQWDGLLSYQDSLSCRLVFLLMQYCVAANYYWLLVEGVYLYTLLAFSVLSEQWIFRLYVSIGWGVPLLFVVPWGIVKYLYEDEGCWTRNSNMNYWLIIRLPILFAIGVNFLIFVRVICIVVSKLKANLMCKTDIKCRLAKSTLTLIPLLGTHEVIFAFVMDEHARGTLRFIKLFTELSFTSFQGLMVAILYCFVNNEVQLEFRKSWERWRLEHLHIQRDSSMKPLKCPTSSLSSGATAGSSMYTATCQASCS
Summary of the method: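 HEK293 cells stably co-expressing GLP-1R and a cAMP-responsive luciferase reporter, plated 12 hours before compound, then incubated 4-6 hr at 37 deg C. Luminescence read 12 min after detection reagent.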

[3] = qHTS of Nrf2 Activators: LOPAC Validation (AID 624149)
Summary of the method: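 Luminescence read-out of ARE-luciferase activation: AREc32_Fluc cells treated with compounds for 24 hr at 37 deg C, then lysed with Steady-Glo for 30 min at room temperature before reading.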

[4] = biological target: Glutaminase kidney isoform, mitochondrial (Homo sapiens) (UniProt O94925); test: qHTS for Inhibitors of Glutaminase (GLS): LOPAC Validation (AID 624146); note: nearly all actives have a fitted effect of over 60% in size; note: potency is the fitted concentration of half-maximal effect
Sequence of Glutaminase kidney isoform, mitochondrial (Homo sapiens) (O94925 whole entry, looked up, canonical isoform): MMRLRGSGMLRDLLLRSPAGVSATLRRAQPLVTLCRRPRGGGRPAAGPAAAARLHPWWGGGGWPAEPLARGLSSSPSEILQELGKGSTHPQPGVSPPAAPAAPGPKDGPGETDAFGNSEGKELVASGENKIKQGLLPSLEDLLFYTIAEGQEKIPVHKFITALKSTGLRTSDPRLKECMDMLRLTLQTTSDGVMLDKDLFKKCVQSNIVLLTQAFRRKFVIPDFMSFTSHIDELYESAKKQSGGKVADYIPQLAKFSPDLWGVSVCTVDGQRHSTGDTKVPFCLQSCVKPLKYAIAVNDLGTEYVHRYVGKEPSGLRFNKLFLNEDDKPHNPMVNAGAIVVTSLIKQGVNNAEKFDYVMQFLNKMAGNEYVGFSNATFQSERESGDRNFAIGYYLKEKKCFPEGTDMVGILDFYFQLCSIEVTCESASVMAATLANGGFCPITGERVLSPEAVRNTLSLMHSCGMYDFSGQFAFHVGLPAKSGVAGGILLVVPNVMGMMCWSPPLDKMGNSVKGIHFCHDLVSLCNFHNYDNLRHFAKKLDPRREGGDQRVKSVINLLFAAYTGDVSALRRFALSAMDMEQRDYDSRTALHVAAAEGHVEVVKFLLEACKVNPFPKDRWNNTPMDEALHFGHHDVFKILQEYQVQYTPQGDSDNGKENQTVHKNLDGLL
Summary of the method: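 Enzyme dispensed in phosphate buffer (45 mM, pH 8.2, 0.02% Tween-20), compounds pinned in, then 1 mM L-glutamine solution and the glutamate oxidase–HRP–Amplex Red mix added; fluorescence read immediately and again after 30 min at room temperature.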

[5] = HTS Assay for Allosteric Antagonists of the Human D2 Dopamine Receptor: Hit Validation in HTRF (AID 624455); note: potency is the fitted concentration of half-maximal effect;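 note: stable D1 dopamine receptor cell line scored for blocking the D1 response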
Summary of the method: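 First, antagonism was screened by calcium flux in a force-coupled, inducible Hek293 Trex D2 line challenged with EC80 dopamine. Hits then went into an HTRF assay in cells stably expressing D1, testing inhibition of the D1 response.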

| Compound | Potency [1] | outcome [2] | Potency [3] | Potency [4] | Potency [5] |
| --- | --- | --- | --- | --- | --- |
| CCCN1CC[C@@H]2c3cc(O)ccc3CC[C@@H]21 | inactive | inactive | inactive |  |  |
| C[C@@H]1[C@@H]2Cc3ccc(O)cc3[C@@]1(C)CCN2CC1CC1 | inactive |  |  |  |  |
| c1ccc2c(c1)[I+]c1ccccc1-2 | inactive | inactive | inactive | inactive | inactive |
| O=[N+]([O-])/C=C/c1ccc2c(c1)OCO2 |  | inactive | inactive | 12600 nM (active) | inactive |
| Cc1cc([C@@H]2CCCN2C)on1 | inactive | inactive | inactive | inactive | inactive |
| NCCc1ccc(S(=O)(=O)F)cc1 | inactive | inactive | inactive | inactive | inactive |
| CN(C(=O)Cc1ccc(Cl)c(Cl)c1)C(CN1CCCC1)c1cccc(OCC(=O)O)c1 (stereo not drawn) | inactive | inactive | inactive | inactive | inactive |
| N=C(N)c1ccc(CS(=O)(=O)F)cc1 | inactive | inactive | inactive | inactive | inactive |
| CCS(=O)(=O)Nc1cccc(C(=C2CCCCC2)c2cnc[nH]2)c1 | inactive | inactive | inactive | inactive | inactive |
| CCNC(=O)[C@H]1O[C@@H](n2cnc3c(N)ncnc32)[C@H](O)[C@@H]1O | inactive | inactive | inactive | inactive | inactive |
| CN1CCc2cc(O)cc3c2[C@H]1Cc1ccc(O)c(O)c1-3 |  | inactive | inactive | 2240 nM (active) |  |
| CCCN1CCc2cc(O)cc3c2[C@H]1Cc1ccc(O)c(O)c1-3 | inactive | inactive | inactive | 1410 nM (active) | 65.1 nM (active) |
| N#CCCN | inactive | inactive | inactive | inactive | inactive |
| CCCC[N+]1(C)C2CC(OC(=O)[C@H](CO)c3ccccc3)CC1C1OC12 (stereo partly drawn) | inactive | inactive | inactive | inactive | inactive |
| CN1CC[C@@]2(C)c3cc(OC(=O)Nc4ccccc4)ccc3N(C)[C@@H]12 | inactive | inactive | inactive | 1120 nM (active) | inactive |
| CC(C)[C@@]1(NC(=O)[C@@H]2C[C@@H]3c4cccc5[nH]cc(c45)C[C@H]3N(C)C2)O[C@@]2(O)[C@@H]3CCCN3C(=O)[C@H](Cc3ccccc3)N2C1=O | inactive | inactive | inactive |  | 51.7 nM (active) |
| CCCN(CCC)[C@@H]1CCc2cccc(O)c2C1 | inactive | inactive | inactive |  |  |
| CCCCCCCCCCCCCC(=O)O[C@@H]1[C@@H](C)[C@@]2(O)[C@@H](C=C(CO)C[C@@]3(O)C(=O)C(C)=C[C@@H]23)C2C(C)(C)[C@@]21OC(C)=O (stereo partly drawn) | inactive | inactive | inactive |  |  |
| OCc1cnc[nH]1 | inactive | inactive | inactive | inactive | inactive |
| C[N+]1(C)CCc2cc3c(cc2[C@H]1[C@@H]1OC(=O)c2c1ccc1c2OCO1)OCO3 | inactive | inactive | inactive | inactive | inactive |
| N#C/C(=C/c1ccc(O)c(O)c1)C(N)=S | inactive | inactive | inactive |  | inactive |
| CC(C)(O)[C@@H]1C2OC(=O)[C@@H]1[C@]1(O)C[C@H]3O[C@]34C(=O)O[C@H]2[C@]14C (tested in a mixture with another compound) | inactive | inactive | inactive | inactive | inactive |
| COc1cc(CC(C)N)c(OC)cc1I (stereo not drawn) | inactive | inactive | inactive | inactive | inactive |
| C=CCN1CC[C@]23c4c5ccc(O)c4O[C@@H]2/C(=N/N=C2\CC[C@@]4(O)C6Cc7ccc(O)c8c7[C@@]4(CCN6CC=C)[C@@H]2O8)CC[C@@]3(O)C1C5 | inactive | inactive | inactive | 2000 nM (active) | inactive |
| COc1ccc2c(c1O)-c1cccc3c1[C@@H](C2)N(C)CC3 | inactive | inactive | inactive | 3550 nM (active) | inactive |
| c1ccc2c(N3CCNCC3)cccc2c1 | inactive | inactive | inactive |  | inactive |
| CCCN(CCC)CCc1ccc(O)c(O)c1 | inactive | inactive | inactive |  | 92 nM (active) |

Reference: PubChem BioAssay (NCATS)
